According to PubChem BioAssay AID1159580 (chemical genetic matrix, 2015):
Out of some 5,500 compounds screened, about 2,000 (36%) were called active. Inconclusive results (about 18%) are left out. No stated cut-off is given here; in the data, active means normalized growth mostly below about 0.91 (no sharp cut-off); inconclusive means no clear call, values can overlap the other calls; inactive means mostly above about 0.92. The list shows a part of the results.

Assay: chemical genetic growth profiling, strain panel (AID 1159580);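 further: tested at 20 µM; growth read once vehicle control cultures reached saturation at 30 °C; 1 = growth at the plate median or of vehicle wells; lower values mean less growth of the strain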
Details: S. cerevisiae deletion strains, growth OD

Measured: normalized growth

CC(C)N(C(=O)CCl)c1ccccc1
inactive: locus YAL013W, strain DEP1, active compounds read low 1.03 | locus YAL021C, strain ccr4, active compounds read low 1.03 | locus YAL026C, strain drs2, active compounds read low 1.04 | locus YAL030W, strain snc1, active compounds read low 1.02 | locus YBL061C, strain skt5, active compounds read low 1.01 | locus YBR009C, strain hhf1, active compounds read low 0.949 | locus YBR021W, strain FUR4, active compounds read low 1.07 | locus YBR023C, strain chs3, active compounds read low 1.02 | locus YBR171W, strain sec66, active compounds read low 1.01 | locus YBR229C, strain ROT2, active compounds read low 1.02 | locus YBR231C, strain swc5, active compounds read low 0.991 | locus YBR279W, strain paf1, active compounds read low 0.993 | locus YCL011C, strain gbp2, active compounds read low 1.01 | locus YCL016C, strain dcc1, active compounds read low 1.01 | locus YCL029C, strain bik1, active compounds read low 1.02 | locus YCL061C, strain MRC1, active compounds read low 1.02 | locus YCL069W, strain vba3, active compounds read low 1.01 | locus YCR088W, strain abp1, active compounds read low 1.03 | locus YDL005C, strain med2, active compounds read low 1.04 | locus YDL035C, strain GPR1, active compounds read low 1.04 | locus YDL040C, strain nat1, active compounds read low 1 | locus YDL074C, strain BRE1, active compounds read low 1.05 | locus YDL101C, strain DUN1, active compounds read low 1.02 | locus YDL134C, strain PPH21, active compounds read low 1.02 | locus YDL185W, strain tfp1, active compounds read low 1.02 | locus YDL192W, strain arf1, active compounds read low 1.01 | locus YDR001C, strain nth1, active compounds read low 1.01 | locus YDR069C, strain doa4, active compounds read low 0.979 | locus YDR101C, strain arx1, active compounds read low 1.02 | locus YDR137W, strain rgp1, active compounds read low 1.08 | locus YDR150W, strain NUM1, active compounds read low 1.03 | locus YDR159W, strain sac3, active compounds read low 1.01 | locus YDR162C, strain NBP2, active compounds read low 1.03 | locus YDR195W, strain ref2 0.917 | locus YDR297W, strain sur2, active compounds read low 1.03 | locus YDR318W, strain mcm21, active compounds read low 1.02 | locus YDR334W, strain swr1, active compounds read low 1.01 | locus YDR335W, strain msn5, active compounds read low 1.01 | locus YDR388W, active compounds read low 1.02 | locus YDR502C, strain sam2, active compounds read low 1.02 | locus YEL003W, strain gim4, active compounds read low 1 | locus YEL037C, strain rad23, active compounds read low 1.01 | locus YEL061C, strain CIN8 (second series), active compounds read low 1.01 | locus YEL061C, strain CIN8, active compounds read low 1.02 | locus YER015W, strain faa2, active compounds read low 0.997 | locus YER016W, strain bim1, active compounds read low 1.01 | locus YER110C, active compounds read low 1.03 | locus YER111C, strain swi4, active compounds read low 1.02 | locus YER155C, strain BEM2 (second series), active compounds read low 1.01 | locus YER155C, strain BEM2, active compounds read low 1.03 | locus YER167W, strain BCK2, active compounds read low 1.03 | locus YFR010W, strain ubp6, active compounds read low 0.985 | locus YGL078C, strain dbp3, active compounds read low 1.03 | locus YGL086W, strain mad1, active compounds read low 1.02 | locus YGL167C, strain pmr1, active compounds read low 1.01 | locus YGL173C, strain kem1, active compounds read low 1.03 | locus YGL227W, strain vid30, active compounds read low 1.01 | locus YGL240W, strain doc1, active compounds read low 0.977 | locus YGL248W, strain PDE1, active compounds read low 1.04 | locus YGL253W, strain hxk2, active compounds read low 0.941 | locus YGR078C, strain PAC10, active compounds read low 1.02 | locus YGR135W, strain pre9, active compounds read low 1.01 | locus YGR229C, strain SMI1, active compounds read low 1.05 | locus YGR252W, strain gcn5, active compounds read low 0.958 | locus YHR013C, strain ard1, active compounds read low 0.881 | locus YHR027C, strain rpn1, active compounds read low 1.01 | locus YHR030C, strain SLT2, active compounds read low 1 | locus YHR079C, strain IRE1 (second series), active compounds read low 1.02 | locus YHR094C, strain hxt1, active compounds read low 1.01 | locus YHR129C, strain ARP1, active compounds read low 1.04 | locus YHR142W, strain chs7, active compounds read low 1.01 | locus YHR200W, strain rpn10, active compounds read low 1.02 | locus YIL066C, strain RNR3, active compounds read low 1.01 | locus YIL073C, strain SPO22, active compounds read low 0.961 | locus YIL125W, strain kgd1, active compounds read low 1.03 | locus YIR030C, strain dcg1, active compounds read low 1.02 | locus YJL092W, strain hpr5, active compounds read low 1.03 | locus YJL095W, strain BCK1 (second series), active compounds read low 1.01 | locus YJL095W, strain BCK1, active compounds read low 1.02 | locus YJL115W, strain asf1, active compounds read low 1.03 | locus YJL134W, strain LCB3, active compounds read low 1.03 | locus YJL154C, strain vps35, active compounds read low 1.02 | locus YJL164C, strain tpk1, active compounds read low 0.999 | locus YJL166W, strain qcr8, active compounds read low 0.955 | locus YJL168C, strain set2, active compounds read low 1 | locus YJL187C, strain SWE1 (second series), active compounds read low 1.02 | locus YJL187C, strain SWE1, active compounds read low 1.02
active: locus YDR392W, strain spt3, active compounds read low 0.649 | locus YJL129C, strain trk1, active compounds read low 1.23 [resistant]
